In the supplement of paper PMC6897291:

System: RIVA
Experiment: growth inhibition by drug plus 177Lu-lilotomab satetraxetan (1 - RLU/untreated control) (fraction); higher = stronger inhibition
Settings: 177Lu-lilotomab satetraxetan 0.5 ug/ml
Protocol: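 RIVA (RI-1) ABC-DLBCL cells were pretreated or not for 18 h with 0.5 ug/ml 177Lu-lilotomab satetraxetan (600 MBq/mg), washed and seeded (3000 cells/well) on 384-well plates pre-printed with the Selleck Cambridge Cancer Compound library. Viability was read by RealTime-Glo luminescence on days 3-6 after seeding. Effect = 1 - RLU/mean RLU of the 48 untreated no-drug control wells per plate; Bliss score = (M-E)/(1-Fa).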

| Compound | growth inhibition by drug plus 177Lu-lilotomab satetraxetan (10 nM, time (day): 3) | growth inhibition by drug plus 177Lu-lilotomab satetraxetan (10 nM, time (day): 4) | growth inhibition by drug plus 177Lu-lilotomab satetraxetan (10 nM, time (day): 5) | growth inhibition by drug plus 177Lu-lilotomab satetraxetan (10 nM, time (day): 6) | growth inhibition by drug plus 177Lu-lilotomab satetraxetan (100 nM, time (day): 3) | growth inhibition by drug plus 177Lu-lilotomab satetraxetan (100 nM, time (day): 4) | growth inhibition by drug plus 177Lu-lilotomab satetraxetan (100 nM, time (day): 5) | growth inhibition by drug plus 177Lu-lilotomab satetraxetan (100 nM, time (day): 6) |
| --- | --- | --- | --- | --- | --- | --- | --- | --- |
| CN(C)C/C=C/C(=O)Nc1cc2c(Nc3ccc(F)c(Cl)c3)ncnc2cc1O[C@H]1CCOC1 [Afatinib (BIBW2992)] | 0.437 | 0.523 | 0.544 | 0.558 | 0.389 | 0.492 | 0.493 | 0.456 |
| COc1cc2nccc(Oc3ccc(NC(=O)C4(C(=O)Nc5ccc(F)cc5)CC4)cc3)c2cc1OC [XL-184 free base (Cabozantinib)] | 0.545 | 0.613 | 0.621 | 0.628 | 0.445 | 0.52 | 0.529 | 0.532 |
| CN1CCN(c2ccc3nc(-c4c(N)c5c(F)cccc5[nH]c4=O)[nH]c3c2)CC1 [Dovitinib (TKI-258)] | 0.421 | 0.501 | 0.522 | 0.53 | 0.358 | 0.399 | 0.413 | 0.411 |
| Nc1cccc2c1C(=O)N(C1CCC(=O)NC1=O)C2=O (stereo not given) [Pomalidomide] | 0.434 | 0.529 | 0.549 | 0.555 | 0.439 | 0.414 | 0.434 | 0.443 |
| Cc1c(CCOc2ccc(C(=O)O)cc2)c2cc(Cl)ccc2n1C(c1ccccc1)c1ccccc1 | 0.505 | 0.573 | 0.594 | 0.582 | 0.296 | 0.41 | 0.419 | 0.435 |
